Results as given in PubChem BioAssay AID540259 (Broad Institute, 2011).
Results with a measured potency or affinity are listed apart. Activity calls are given as the source filed them.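 Rule for the calls: active = cell killing, meaning signal decrease, with fitted half-maximal dose at or below ten times the top valid tested dose; inconclusive = poor fit, or flat curve with 30 to 70% signal loss; inactive = the rest.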

experiment: HeLa cell cytotoxicity, dose response, cytotoxicity control for MITF activator project, CellTiter-Glo luminescence, cherry-pick samples (AID 540259); details: HeLa viability, CellTiter-Glo ATP luminescence, 24 h; series mostly up to 35 µM; activity change, negative = cytotoxicity: at the top concentration;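 note: 0% = DMSO neutral control and -100% = mitoxantrone positive control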

Compound	activity change, negative = cytotoxicity
C=CCn1cnc2c(nnn2-c2ccc(C)c(C)c2)c1=O	-8.47% (inactive)
Cc1ccc(S(=O)(=O)Nc2cccc(-c3ccc(N4CCCCCC4)nn3)c2)cc1	-18.1% (inactive)
O=C1c2ccccc2C(=O)N1CCc1c[nH]c2ccccc12	-2.72% (inactive)
CCCCCc1ccc(-c2ccc(OC)cc2)nc1	4.7% (inactive)
O=C(Cc1ccccc1F)Nc1ccc(SC(F)F)cc1	-0.022% (inactive)
CC1CCN(C(=O)Nc2ccc3nsnc3c2)CC1	7.47% (inactive)
COc1ccc(C(=O)NCCn2ccc3ccccc32)cc1	10.6% (inactive)
Cn1c2ccccc2c(=O)c2cc(C#Cc3ccccn3)ccc21	18.8% [at 11 µM] (inactive)
O=c1nc(/C=C/c2ccc(O)c(O)c2)oc2ccccc12	11.3% (inactive)
CC(=O)Nc1nnc(COc2ccc(Cl)cc2)s1	5.53% (inactive)
C/C(=N\O)c1ccc(N2C(=O)C3CC=C(Cl)CC3C2=O)cc1 (configuration not stated)	12.3% [at 11 µM] (inactive)
COC(=O)Cc1ccc(OCc2ccc(Cl)nc2)cc1	2.94% (inactive)
CCCC(=O)N1c2ccc(-c3csc(N)n3)cc2CC1C (configuration not stated)	16% (inactive)
FC(F)(F)c1ccnc(Oc2ccc(C3=NCCS3)cc2)c1	0.775% (inactive)
CC(=O)c1cccc(OCc2cc(C(=O)N(C)Cc3cnccn3)no2)c1	4.9% (inactive)
CCc1ccc(OC(=O)Nc2ccccc2)cc1	11.3% (inactive)
COC(=O)C(Cc1ccc(O)cc1)N1Cc2ccccc2C1=O (configuration not stated)	1.59% (inactive)
CC(=O)c1ccc(Nc2ccc(-c3ccccc3C)nn2)cc1	12.9% [at 11 µM] (inactive)
O=c1c2ccccc2oc2cc(NCCCn3ccnc3)ccc12	-2.6% (inactive)

Compound	activity change, negative = cytotoxicity
Cc1cccc(NC(=O)c2sc3nc(N)c(C#N)cc3c2N)c1	-3.44% (inactive)
COc1ccc(-c2c(C)nc3c(-c4ccsc4)cnn3c2N)cc1	0.683% (inactive)
CCn1cnc2cc(NCc3ccccc3Cl)ccc21	-1.68% (inactive)
O=C(NCC1CC1)Nc1ccc(Cl)cc1	8.75% (inactive)
CSc1nc2ccc(NC(=O)c3cccs3)cc2s1	-0.438% (inactive)
Nc1ccc(-c2nnc(-c3ccc(N)cc3)o2)cc1	6.98% (inactive)
Cc1ccc(NC(=O)Nc2ccc3c(c2)OCO3)c(OC(F)F)c1	3.43% (inactive)
CC(=O)c1cccc(NC(=O)c2cc3nc(C)cc(C)n3n2)c1	-6.5% (inactive)
CC(=O)Nc1ccc2c(c1)ncn2-c1ccccc1	16.7% (inactive)
Clc1ccc(-n2nnc(-c3cccnc3Cl)n2)cn1	5.34% (inactive)
Cc1ccc(Nc2nc(CSc3n[nH]c(N)n3)cs2)cc1	4.55% (inactive)
COc1ccc(N=C(C)c2sc3ccccc3c2O)cc1	0.743% (inactive)
CCN(CC)c1ccc(-c2nc3cnccc3n2C)cc1	-9.89% (inactive)
COc1cc(/C=C/c2nc3ccccc3c(=O)[nH]2)ccc1OC(F)F	0.185% (inactive)
Cc1cc(NC(=O)c2ccc(Cl)cc2)no1	-10.9% (inactive)
O=C(N/N=C/c1ccccn1)c1c[nH]c2ccccc12	3.24% (inactive)
O=C(Nc1ccc(NC(=O)c2ccccc2F)cc1)c1cccs1	-13.1% (inactive)
[O-]/[N+](=C\C=C\c1ccccc1)c1ccccc1	-0.305% (inactive)
